Screening data: PubChem, National Center for Advancing Translational Sciences (NCATS)
This is a sample that favours compounds with a hit; in the whole collection about 0.91% have one here.
BLM helicase inh-1: Bloom syndrome helicase (human) inhibition | P54132 | recombinant BLM DNA unwinding, fluorescence dequenching | Potency, µM (highest dose often 56.1 µM), actives largely listed as inhibitors | actives 0.2% (n = 350,000); also: nearly all actives have a fitted effect of over 35% in size
RECQ1 inh: blocks DNA unwinding by human RECQ1. P46063. RECQ1 DNA unwinding, red fluorescence kinetic read. Potency, µM (top dose mostly 57.3 µM), most hits filed as inhibitors. actives 0.54% (n = 240,000). AID 2549; also: nearly all actives have a fitted effect of over 30% in size
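RECQ1T1 50 nM; forked duplex (20 bp + 30-nt ss tails) 200 nM, ATP 2 mM final; pH 8.0, 2 mM MgCl2, 2.5 ug/ml poly(dI-dC); 15 min compound preincubation; discontinuous kinetic read over 2 h at RT.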
TRb-SRC2 inh: disrupts binding of human TR beta to SRC2; P10828; TRbeta-SRC2 peptide binding, fluorescence polarization; receptor liganded with 1 µM T3; Potency, µM (top dose mostly 106 µM), actives largely listed as inhibitors; actives 0.065% (n = 280,000); AID 1469; also: nearly all actives have a fitted effect of over 50% in size
Target sequence (P10828 whole entry, looked up): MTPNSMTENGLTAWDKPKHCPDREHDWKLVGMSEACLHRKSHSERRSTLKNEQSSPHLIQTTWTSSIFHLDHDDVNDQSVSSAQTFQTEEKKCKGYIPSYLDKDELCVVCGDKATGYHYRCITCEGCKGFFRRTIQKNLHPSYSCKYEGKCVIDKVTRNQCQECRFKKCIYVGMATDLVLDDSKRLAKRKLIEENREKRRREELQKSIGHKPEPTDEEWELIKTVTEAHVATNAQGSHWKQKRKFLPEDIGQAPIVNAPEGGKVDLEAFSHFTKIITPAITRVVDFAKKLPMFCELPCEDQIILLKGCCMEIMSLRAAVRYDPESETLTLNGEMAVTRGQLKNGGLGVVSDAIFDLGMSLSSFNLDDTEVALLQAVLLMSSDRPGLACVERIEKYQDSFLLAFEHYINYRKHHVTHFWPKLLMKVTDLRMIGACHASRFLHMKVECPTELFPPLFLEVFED
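Human TRb ligand-binding domain (0.6 uM) is mixed with 20 nM Texas Red SRC2 peptide and 1 uM T3; after compound addition and 5 hr at ambient temperature, polarization is measured and normalized to unbound and bound controls.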
WRN helicase inh-1: inhibitors of human WRN helicase; Q14191; WRN helicase unwinding, fluorescent forked duplex, kinetic; Potency, µM (titrated, usually from 114 µM), most hits filed as inhibitors; actives 0.46% (n = 360,000); also: nearly all actives have a fitted effect of over 55% in size
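Kinetic fluorescence helicase assay: unwinding of a quenched forked DNA duplex (100 nM final) with 2 mM ATP final raises red fluorescence (525/598 nm). Compounds sat 15 min at room temperature with 20 nM WRN beforehand.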
APEX1 inh: blocks human APE1 abasic DNA cleavage; recombinant APE1, TAMRA/BHQ-2 abasic DNA cleavage fluorescence; Potency, µM (highest dose often 65.8 µM), usual class: inhibitors; actives 0.35% (n = 350,000); also: nearly all actives have a fitted effect of over 55% in size
Target sequence (P27695 whole entry, looked up): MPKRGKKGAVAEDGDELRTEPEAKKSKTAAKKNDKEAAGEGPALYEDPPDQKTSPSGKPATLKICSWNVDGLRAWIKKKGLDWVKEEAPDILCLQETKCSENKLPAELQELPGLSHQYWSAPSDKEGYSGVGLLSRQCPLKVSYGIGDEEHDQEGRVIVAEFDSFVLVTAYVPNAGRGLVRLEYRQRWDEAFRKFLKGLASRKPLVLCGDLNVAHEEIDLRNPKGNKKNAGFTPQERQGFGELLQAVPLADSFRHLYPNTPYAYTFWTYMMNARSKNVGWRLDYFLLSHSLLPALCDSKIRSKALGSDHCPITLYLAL
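Measures dequenching upon AP-site incision of a 5'-TAMRA/3'-BHQ-2 THF-containing duplex, 50 nM; human APE1 0.75 nM after 15 min room-temperature exposure to compound; kinetic three-point read at one-minute spacing.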
TR SRC2 fluor cs: counter-screen for TRb-SRC2 inhibitors: fluorescence interference; TRb/SRC2 Texas Red total fluorescence interference; Potency, µM (titrated, usually from 106 µM); actives 0.29% (n = 280,000); active = well fitted curve in either direction with a large enough effect; inconclusive = small, poorly fitted or top-dose-only effect
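Human TRβ ligand-binding domain (0.6 uM) and Texas Red SRC2 peptide (20 nM) in Tris buffer with 1 uM T3 and 5% DMSO were incubated with pinned compound for 5 hr at ambient temperature. Total fluorescence was computed as S + 2P (555/632 nm).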
WRN helicase inh-2: confirmation of human WRN helicase inhibitors | WRN helicase DNA unwinding, fluorescence kinetic | actives 63% (n = 610) | Potency, µM (titrated, usually from 57.1 µM), most hits filed as inhibitors | shares compounds with WRN helicase inh-1 | AID 720497; also: nearly all actives have a fitted effect of over 65% in size
TO DNA binding: DNA binding via thiazole orange displacement | shares compounds with WRN helicase inh-1 | thiazole orange DNA binding displacement, fluorescence | Potency, µM (doses to about 57.1 µM), usual class: inhibitors | actives 10% (n = 610) | AID 720499;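 also: drop in dye fluorescence marks compound binding to DNA; nearly all actives have a fitted effect of over 60% in size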
BLM helicase inh-2: counter-screen for WRN helicase inhibitors: human BLM helicase inhibition. shares compounds with WRN helicase inh-1. Recombinant BLM helicase DNA unwinding, red fluorescence. Potency, µM (series often up to 57.1 µM), actives largely listed as inhibitors. actives 60% (n = 610); also: nearly all actives have a fitted effect of over 60% in size
Numbers stand for hits; n = inactive; u = inconclusive; x = no result given; [ ] = another dose, or the depositor's remark. Unless noted, calls follow the shape of the dose curve; as a rule, active = well fitted curve in the direction sought with a large enough effect; inconclusive = small, poorly fitted or top-dose-only effect, or another doubt; inactive = no such curve, though single readings can be large; an effect the other way counts as inactive or inconclusive.

SMILES | BLM helicase inh-1 | RECQ1 inh | TRb-SRC2 inh | WRN helicase inh-1 | APEX1 inh | TR SRC2 fluor cs | WRN helicase inh-2 | TO DNA binding | BLM helicase inh-2
CCc1ccc(N=C2NC(=O)/C(=C/c3cc(Br)c(OCC(=O)O)c(OC)c3)S2)cc1 | n | x | x | u | n | x | 22µM | n | 24µM
O=C(O)CN1C(=O)/C(=C\c2cn(-c3ccccc3)nc2-c2ccccc2)SC1=S | n | x | x | n | n | x | x | x | x
NC(=O)COc1ccc(/C=C2\C(=O)ON=C2c2ccccc2)cc1 | x | x | x | 40µM | n | x | 19µM | u | u
CN(C)c1ccc2nc3c(=O)[nH]c(=O)nc-3n(CC(O)C(O)C(O)CO)c2c1 (stereo unspecified) | n | x | x | 3µM | u | x | 22µM | n | 22µM
O=C(N/N=C1/C(=O)c2cccc3cccc1c23)c1ccc(Cl)cc1 | 10µM | n | n | 16µM | n | n | 6.1µM | 19µM | 2.2µM
O=C1C=C(c2c(O)ccc3ccccc23)c2ccccc2C1=O | x | x | x | 20µM | x | x | n | u | u
COc1cc(C)c2sc3ccccc3c(=O)c2c1NCCN(C)C | x | x | x | 35µM | x | x | u | 17µM | u
COc1ccc(CN(C#N)c2nc(SC)nc(N(C)C)n2)cc1 | n | n | n | 100µM | n | n | n | n | n
O=C(CCc1ccc(O)c(O)c1)N/N=C/c1cc2c(cc1[N+](=O)[O-])OCO2 | n | x | x | u | n | x | 22µM | 30µM | 8.6µM
O=S(=O)(O)c1ccc(O)c2cc(Nc3ccccc3)ccc12 | x | x | x | 0.95µM | x | x | 0.43µM | 9.6µM | 0.061µM
O=C(O)/C=C/C(=O)c1ccc2c(c1)CCc1ccccc1-2 | x | x | x | 1.5µM | n | x | u | n | 19µM
CC(=O)c1ccccc1NC(=O)c1ccc(OCc2c(C)noc2C)cc1 | x | x | x | n | n | x | x | x | x
O=C1ON=C(c2ccc([N+](=O)[O-])cc2)/C1=C/c1ccccc1O | n | x | x | u | n | x | n | n | n
ClC(Cl)(c1nnnn1-c1ccccc1)c1nnnn1-c1ccccc1 | n | n | n | 6.3µM | n | n | u | n | u
CN1CC(=O)N(CC(=O)Nc2cccc(S(=O)(=O)N3CCOCC3)c2)C1=O | n | n | n | n | n | n | x | x | x
CC(=O)Nc1ccc(S(=O)(=O)Nc2nc3nc(-c4ccccc4)cc(-c4ccccc4)n3n2)cc1 | n | x | x | n | n | x | x | x | x
Cc1ccc(S(=O)(=O)N2CCN(CC(=O)Nc3ccnn3C3CCCC3)CC2)cc1 | x | x | x | n | n | x | x | x | x
O=C(NN1C(=O)/C(=C/c2cc([N+](=O)[O-])ccc2O)SC1=S)c1ccccc1O | x | x | x | x | n | x | x | x | x
CC(O)(c1ccccc1)c1nc(-c2ccncc2)cs1 (stereo unspecified) | x | x | x | u | x | x | u | n | u
COC(=O)C1=C(C)NC(=S)NC1c1ccc(OCC(=O)N2CCCCC2)c(OC)c1 (stereo unspecified) | n | x | x | n | n | x | x | x | x
CCN1/C(=C/c2ccc3cc(C)ccc3[n+]2C)Sc2ccc3sccc3c21 | n | n | n | 89µM | n | n | 0.34µM | 0.22µM | 0.68µM
CCC(C)C(N)C(=O)NC(CC(N)=O)C(=O)NC(CC(C)C)C(=O)NC(CCCCN)C(=O)NC(C)C(=O)NC(CC(C)C)C(=O)NC(C)C(=O)NC(C)C(=O)NC(CC(C)C)C(=O)NC(C)C(=O)NC(CCCCN)C(=O)NC(CCCCN)C(=O)NC(C(=O)NC(CC(C)C)C(N)=O)C(C)CC (stereo unspecified) | n | n | n | x | n | n | x | x | x
Cc1sc2c3ccsc3ccc2[n+]1C | n | n | n | u | n | n | n | n | u
CC(Cl)C(=O)NN=C(c1ccccc1)c1ccccc1 (stereo unspecified) | n | n | n | n | n | n | x | x | x
CC1CN(C(=O)N2CCC(C(=O)NCc3cccs3)CC2)c2cc(Cl)ccc2O1 (stereo unspecified) | n | x | n | x | x | n | x | x | x
SMILES | BLM helicase inh-1 | RECQ1 inh | TRb-SRC2 inh | WRN helicase inh-1 | APEX1 inh | TR SRC2 fluor cs | WRN helicase inh-2 | TO DNA binding | BLM helicase inh-2
COc1cc(/C=N/Nc2nc(Nc3ccccc3)nc(-n3nc(C)cc3C)n2)cc(OC)c1OC | n | n | n | u | n | n | 6.8µM | n | 2.7µM
CC(C)(C)OC(=O)CN1C(=O)NC(Cc2c[nH]c3ccccc23)C1=O (stereo unspecified) | n | x | x | n | n | x | x | x | x
COc1cccc(/C=C2\CCC(C3CCCC3)C2=O)c1 (stereo unspecified) | n | x | x | n | n | x | x | x | x
O=c1c(O)c(-c2ccc(O)c(O)c2)oc2c(OC3OC(CO)C(O)C(O)C3O)c(O)cc(O)c12 (stereo unspecified) | n | n | n | x | n | n | x | x | x
CCCCCCCCCCCCCCCC(=O)OCC(O)C1OC(=O)C(O)=C1O (stereo unspecified) | u | u | n | x | x | n | x | x | x
O=C(O)c1ccc2nc(-c3ccco3)c(-c3ccco3)nc2c1 | n | n | n | u | u | u | 4.3µM | 3.8µM | 12µM
O=C1Nc2ccccc2/C1=N\N=C\c1ccc(O)c(O)c1 | u | n | n | 32µM | u | n | 6.8µM | u | 6.8µM
O=C(/C=C/c1cccs1)Nc1scc(-c2ccccc2)c1C(=O)O | u | n | n | 32µM | u | n | u | n | 22µM
Cc1ccc(-c2[nH]c(-c3ccc(C(=O)O)cc3)nc2-c2ccccc2)cc1 | n | n | n | u | n | n | 24µM | n | u
O=C1c2cccc(NCCNCCO)c2C(=O)c2cccc(NCCNCCO)c21 | x | x | x | 7.1µM | x | x | 6.1µM | 1.2µM | 7.6µM
Cc1ccc(C(=O)C2C(=O)c3ccccc3C2=O)cc1 | n | n | n | n | n | n | x | x | x
Nc1nonc1C(=O)NCCNC(=O)c1cccc(Cl)c1 | n | x | x | n | n | x | x | x | x
CCOC(=O)CN1C(=O)S/C(=C\c2ccc(-c3cccc(C(=O)O)c3C)o2)C1=O | x | x | x | n[11.6 µM] | x | x | x | x | x
COc1ccc(OC)c(/C=N/c2oc(-c3ccco3)c(-c3ccco3)c2C#N)c1 | n | u | n | u | u | n | 22µM | u | 6.8µM
Cc1ccc(-c2nn(-c3ccccc3)cc2/C=C/C(=O)O)o1 | n | n | n | n | n | n | x | x | x
CCN(CC)c1ccc(C(=C2C=CC(=[N+](CC)CC)C=C2)c2ccc(N(CC)CC)cc2)cc1 | x | x | x | n | x | x | x | x | x
COc1ccc(NS(=O)(=O)c2ccc3[nH]c4c(c3c2)CCCC4)cc1OC | n | x | n | x | x | n | x | x | x
CC(O)(c1ccccc1)c1nc(-c2ccccc2)cs1 (stereo unspecified) | x | x | x | n | x | x | x | x | x
O=C(c1cccc(-n2cccc2)c1)N1CCN(S(=O)(=O)c2ccccc2)CC1 | x | x | x | 18µM | 1.5µM | x | 4.3µM | u | 1.1µM
CCCCN(C(=O)c1ccc(S(=O)(=O)N(CC)CC)cc1)c1c(N)n(CCC)c(=O)[nH]c1=O | n | x | x | n | n | x | x | x | x
COc1ccccc1NC(=O)Nc1ccc(S(=O)(=O)Nc2onc(C)c2C)cc1 | x | x | x | n | n | x | x | x | x
Cc1c(Cn2cnc3c(cnn3C(C)(C)C)c2=O)cccc1C(F)(F)F | x | x | x | x | n | x | x | x | x
